Laboratory results as given in PubChem BioAssay (NCATS).
“And” between values parts separate entries of the source, which are not always exact repeats. Equal values may be shown once. Records with an inconclusive call do not appear. The source made the active and inactive calls. Calls come from the whole dose curve; as a rule, active = well fitted inhibition curve with a large enough effect; inconclusive = small, poorly fitted or top-dose-only effect; inactive = flat fitted curve, though single readings scatter.

test system: astro; test: Drug repurposing screens with cells derived from glioblastoma tumor samples (AID 1345199); details: viability, ATP luminescence, 48 h; series mostly up to 45.9 µM; activity, negative = cell killing: at the top concentration; note: nearly all actives have a fitted effect of over 40% in size
How it was run: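 Primary testing used CD133+ neurospheres from four GBM patients, seven concentrations, 48 h exposure and ATP-based viability; confirmation added three slower-growing patient lines.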
% is set by controls: 0 for no effect and ±100 for the full control effect; potency is the fitted concentration of half-maximal effect.

Row | Structure (SMILES) | Potency | activity, negative = cell killing
1 | COc1cc2c(cc1O)CCN[C@]21CS[C@@H]2c3c(OC(C)=O)c(C)c4c(c3[C@H](COC1=O)N1[C@@H]2[C@H]2c3c(cc(C)c(OC)c3O)C[C@@H]([C@@H]1O)N2C)OCO4 | 8.91 µM (active) and 14.1 µM (active) | 
2 | OCCO[C@@H]1[C@@H](O)[C@H](O)[C@@H](CO)O[C@@H]1O |  | -3.4% (inactive)
3 | CC(Oc1ccccc1)C(=O)N[C@@H]1C(=O)N2[C@@H]1SC(C)(C)[C@@H]2C(=O)O (stereo partly drawn) |  | -8.67% [at 21.2 µM] (inactive)
4 | Nc1nc(N)c2nc(CNc3ccc(C(=O)N[C@@H](CCC(=O)O)C(=O)O)cc3)cnc2n1 |  | -1.38% (inactive)
5 | COc1cc(-c2ccc(-[n+]3nc(-c4ccccc4)nn3-c3ccc([N+](=O)[O-])cc3)c(OC)c2)ccc1-[n+]1nc(-c2ccccc2)nn1-c1ccc([N+](=O)[O-])cc1 | 3.55 µM (active) | 
6 | CCOc1ccc(N=Nc2ccc(N)cc2N)cc1 | 2.51 µM (active) | 
7 | CC1(C)C(C=C(Cl)Cl)C1C(=O)OCc1cccc(Oc2ccccc2)c1 (stereo not drawn) |  | -15.4% (inactive)
8 | CC[C@H]1OC(=O)[C@H](C)[C@@H](O[C@H]2C[C@@](C)(OC)[C@@H](O)[C@H](C)O2)[C@H](C)[C@@H](O[C@@H]2O[C@H](C)C[C@H](N(C)C)[C@H]2O)[C@](C)(O)C[C@@H](C)/C(=N\OCOCCOC)[C@H](C)[C@@H](O)[C@]1(C)O |  | -4.1% [at 21.2 µM] (inactive)
9 | CC(=O)OC(C)OC(=O)C(C)c1ccc(-c2ccccc2)c(F)c1 (stereo not drawn) | inactive | 
10 | COc1ccc(C[C@@H](C)NC[C@H](O)c2ccc(O)c(NC=O)c2)cc1 |  | -21.8% (inactive)
11 | C=C[C@]1(C)C[C@@H](OC(=O)CSC(C)(C)CNC(=O)[C@H](N)C(C)C)[C@]2(C)[C@H](C)CC[C@]3(CCC(=O)[C@H]32)[C@@H](C)[C@@H]1O |  | -25.8% (inactive)
12 | C[C@@H]1C[C@H]2[C@@H]3CCC4=CC(=O)C=C[C@]4(C)[C@@]3(F)[C@@H](O)C[C@]2(C)[C@@]1(O)C(=O)COP(=O)(O)O |  | 1.43% (inactive)
13 | CC(=O)Oc1c(C)cc(OCC(O)CNC(C)C)c(C)c1C (stereo not drawn) |  | -15.7% (inactive)
